Here are results for 40 compounds from PubChem BioAssay (Tox21).

Results filed as inconclusive are left out. Unmarked numbers belong to inactive results. Active and inactive are the calls of the source. Calls come from the whole dose curve.
% is set by controls: 0 for no effect and ±100 for the full control effect; potency is the fitted concentration of half-maximal effect.

This assay can be described thus: qHTS assay for small molecule agonists of the antioxidant response element (ARE) signaling pathway - cell viability counter screen (AID 743203). Note: nearly all actives have a fitted effect of over 55% in size. As to conditions: ARE-bla HepG2 viability, CellTiter-Glo luminescence, 16 h; series mostly up to 73.3 µM; viability change, negative = cytotoxic: at the top concentration. An excerpt: National Center for Advancing Translational Sciences [NCATS]
NIH Chemical Genomics Center [NCGC]
U.S. Environmental Protection Agency [EPA]
National Institutes of Environmental Health Sciences [NIEHS]
National Toxicology Program [NTP]
U.S. Food and Drug Administration [FDA]
Oxidative stress has been implicated in the pathogenesis of a variety of diseases ranging from cancer to neurodegeneration. The antioxidant response element (ARE) signaling pathway plays an important role in the amelioration of oxidative stress. The CellSensor ARE-bla HepG2 cell line (Invitrogen) can be used for analyzing the Nrf2/antioxidant response signaling pathway. Nrf2 (NF-E2-related factor 2) and Nrf1 are transcription factors that bind to AREs and activate these genes. The CellSensor ARE-bla Hep G2 cell line contains a beta-lactamase reporter gene under control of the Antioxidant Response Element (ARE) stably integrated into HepG2 cells. The activation of the report gene under culture conditions can be detected by fluorescence intensity. This cell line has been used to screen the Tox21 10K compound library to identify agonists that induce oxidative stress. The cytotoxicity of the Tox21 compound library against the ARE-bla cell line was tested in parallel by measuring the cell viability using CellTiter-Glo assay (Promega, Madison, WI) in the same wells.
Tox21 Assay Protocol Summary:
ARE-bla HepG2 cells were dispensed at 2,000 cells/5 ul/well in 1536-well white wall/solid bottom plates using a Multidrop Combi (ThermoFisher Scientific, Waltham, MA) dispenser. After the assay plates were incubated at 37C/5% CO2 for 5 hrs, 23 nL of compounds dissolved in DMSO, positive controls or DMSO only was transferred to the assay plate by a pintool work station (Kalypsys, San Diego, CA). The plates were incubated at 37C/5% CO2 for 16 hrs, followed by addition of 4 ul/well of CellTiter-Glo reagent into the assay plates using a Flying Reagent Dispenser (Aurora Discovery, San Diego, CA). After 30 min incubation at room temperature, the luminescence intensity in the assay plates was measured using a ViewLux (PerkinElmer, Shelton, CT) plate reader.
For `O=C1OC[C@H](Cc2cccc(O)c2)[C@H]1Cc1cccc(O)c1`, the “viability change, negative = cytotoxic” value is 5.58% [at 34.3 µM].
On the same count and under the same terms, the result for `Nc1ccc(NC(=O)c2ccc(N)cc2)cc1` reads -9.8%; that for `CCCc1nc2c(C)cc(-c3nc4ccccc4n3C)cc2n1Cc1ccc(-c2ccccc2C(=O)O)cc1`, 2.2%.
Still for that read-out and setting: the result for `CC(=O)C(=O)CC(C)C` reads -9.94%.
As for `COc1ccc2nc(S(=O)Cc3ncc(C)c(OC)c3C)[nH]c2c1` (stereo not given), the Potency result was “inactive”.
As for `O=C(O)CO`, the “viability change, negative = cytotoxic” value is -17.1%.
Same read-out and setting: the result for `O=[N+]([O-])c1ccc2ncccc2c1` reads 1.63%.
On the same count and under the same terms, the result for `CC(=O)NNC(C)=O` reads -9.54% [at 94.8 µM].
With `CCN(CC)CCOc1ccccc1C(=O)CCc1ccccc1`, the “viability change, negative = cytotoxic” value is -5.67%.
Still for that read-out and setting: the result for `CCOC(=O)N1CCC(Nc2ccc(Cl)cc2N)CC1` reads -1.88%.
Same read-out and setting: the result for `COC1CCC=CO1` (stereo not given) reads -0.523% [at 94.8 µM]; that for `Nc1ccc(F)cc1`, -10.5% [at 94.8 µM].
As for `c1ccc(CNc2ncnc3c2ncn3C2CCCCO2)cc1` (stereo not given), the “viability change, negative = cytotoxic” value was 1.34%.
The same measure, in the same setting: the result for `CC(CCc1ccc(O)cc1)NCCc1ccc(O)c(O)c1` (stereo not given) reads -0.592%.
As for `COc1ccc(C)cc1`, the “viability change, negative = cytotoxic” value was 8.75%.
Take `CC(=O)Oc1cccc(O)c1`: the “viability change, negative = cytotoxic” value was -3.04%.
Turning to `COc1ccc(-c2cc(=S)ss2)cc1`, the “viability change, negative = cytotoxic” value was -0.639%.
Regarding `O=c1[nH][nH]c(=O)c2cc([N+](=O)[O-])ccc12`, the “viability change, negative = cytotoxic” value is 4.52% [at 94.8 µM].
For `Cc1cc([N+](=O)[O-])ccc1N`, the “viability change, negative = cytotoxic” value is 6.67%.
Same read-out and setting: the result for `NC(=O)c1ccccc1[N+](=O)[O-]` reads 6.97% [at 94.8 µM].
As for `COC(=O)c1sccc1S(N)(=O)=O`, the “viability change, negative = cytotoxic” value is 12.3%.
The same measure, in the same setting: the result for `Cc1cccc2sc(N)nc12` reads -2.1% [at 94.8 µM]; that for `N[C@@H](Cc1cc(I)c(O)c(I)c1)C(=O)O`, -1.42%.
The same measure, in the same setting: the result for `CC(C)c1ccc(C(=O)N=C(N)N)cc1S(C)(=O)=O` reads -4.57%; that for `COc1cc(OC)c2ccc(=O)oc2c1`, -0.677%.
In the case of `COc1ccc(C(=O)NCc2ccc(OCCN(C)C)cc2)cc1OC`, the “viability change, negative = cytotoxic” value was 1.63%.
As to `CC(=O)OCCC(C)CC(C)(C)C` (stereo not given), the “viability change, negative = cytotoxic” value is -6.16%.
`CC(=O)N[C@@H](Cc1ccc(O)cc1)C(=O)O`: the “viability change, negative = cytotoxic” value is 4.66%.
`CCCCCCCCCCCCCOS(=O)(=O)O`: the Potency was 61.1 µM (active).
As for `CCOC(=O)Oc1ccc(CCNC(=O)[C@H](CCSC)NC(C)=O)cc1OC(=O)OCC`, the “viability change, negative = cytotoxic” value was 6.47%.
Same read-out and setting: the result for `SCCc1cnccn1` reads -15.7%; that for `C[C@@H]1C[C@H]2[C@@H]3CCC4=CC(=O)C=C[C@]4(C)[C@@]3(F)[C@@H](O)C[C@]2(C)[C@@]1(O)C(=O)COP(=O)(O)O`, 9.86%.
The same measure, in the same setting: the result for `CCCCCCCCCCCSCC(=O)O` reads -27.4%.
Same read-out and setting: the result for `CC(C)(C)NCC(O)COc1cccc2c1C[C@H](O)[C@H](O)C2` (stereo not given in full) reads 0.969%; that for `CC(C)Cc1ccc(CC(=O)O)cc1`, -19.1%; that for `CCN(CC)c1cccc(O)c1`, -0.743% [at 94.8 µM].
As to `CC(CO)(CO)C(=O)O`, the “viability change, negative = cytotoxic” value was 7.67% [at 94.8 µM].
Still for that read-out and setting: the result for `CC(C)N(C)C` reads 0.355%; that for `O=C(C(=O)c1ccco1)c1ccco1`, -3.15% [at 94.8 µM].
Still for that read-out and setting: the result for `OCC(CO)n1cnc(-c2ccc(F)cc2)c1-c1ccnc(Oc2ccccc2)n1` reads -6%.
